This is part of a sample that, as a whole, favours compounds with a hit. Of some 83,000 tested, about 20% had one in any assay.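 Treatment: one concentration, 48 hours, 96-well format. Scoring: percent growth, with anything below 10 considered active.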 Values without a mark were called inactive. Calls of active or inactive are those of the source.
Assays:
Test in all cases: NCI-60 one-dose screen, 48 h (100 = growth as untreated, 0 = no growth, -100 = all killed)
Conditions in all cases: 10 µM unless noted
NCI-H23 lung = system: NCI-H23 lung
NCI-H226 lung = system: NCI-H226 lung
NCI-H322M lung = system: NCI-H322M lung
HOP-62 NSCLC = system: HOP-62 NSCLC
NCI-H460 lung = system: NCI-H460 lung
NCI-H522 lung = system: NCI-H522 lung
A549/ATCC NSCLC = system: A549/ATCC NSCLC
786-0 renal = system: 786-0 renal
COLO 205 colon = system: COLO 205 colon
DU-145 prostate = system: DU-145 prostate
K-562 leukemia = system: K-562 leukemia
MALME-3M melanoma = system: MALME-3M melanoma
MDA-MB-231 breast = system: MDA-MB-231 breast
RXF 393 renal = system: RXF 393 renal
SF-268 CNS = system: SF-268 CNS
SF-295 CNS = system: SF-295 CNS
SF-539 CNS = system: SF-539 CNS
UACC-257 melanoma = system: UACC-257 melanoma
M14 melanoma = system: M14 melanoma

Structure (SMILES)	growth (NCI-H23 lung)	growth (NCI-H226 lung)	growth (NCI-H322M lung) [%]	growth (HOP-62 NSCLC)	growth (NCI-H460 lung)	growth (NCI-H522 lung)	growth (A549/ATCC NSCLC)	growth (786-0 renal)	growth (COLO 205 colon)	growth (DU-145 prostate)	growth (K-562 leukemia)	growth (MALME-3M melanoma)	growth (MDA-MB-231 breast)	growth (RXF 393 renal)	growth (SF-268 CNS) [%]	growth (SF-295 CNS)	growth (SF-539 CNS)	growth (UACC-257 melanoma)	growth (M14 melanoma)
Cc1ccc(Nc2cc(Cl)c([N+](=O)[O-])cc2[N+](=O)[O-])cc1	63.8%	25.9%	86.7	62.8%	52.7%	-41.7% (active)	76.7%	23.5%	-31.2% (active)	46.7%	13.3%	70.4%	18.3%	-41.2% (active)	27.7	99.4%	21.7%	73.6%	34.7%
CNC(=O)c1c(NC(=O)c2cccc(C(F)(F)F)c2)sc2c1CCC(=O)C2	-1.79% (active)	1.92% (active)	15.4	13.6%	10%	-28.3% (active)	13.6%	13.3%	-31.7% (active)	23.9%		-28.9% (active)	-41.2% (active)	-18.9% (active)	21.7	-10.4% (active)	-30% (active)	-11% (active)	-10.9% (active)
COc1cc(CN(CCC(O)N2CCCC2=O)Cc2ccc3c(c2)OCO3)cc(OC)c1OC (centres undefined)	108%	104%	90.3	103%	106%	95.4%	106%	94.1%	120%	108%		109%	110%	121%	106	91.5%	100%	109%	95.8%
CCCCCCCCCCCC1=NC(C)(C)CN1C(C)C	49.8%	89.1%	97.7	54.6%	50.4%	43%	61.1%	54.5%	-53.7% (active)	68.9%		59.8%	53.7%	5.65% (active)	71.9	62.6%	55.6%	-9.06% (active)	-26.6% (active)
COc1ccccc1/C=C/C(=O)CCC(=O)O	106%	104%	101	96.2%	111%	103%	108%	96.7%	120%	108%		101%	114%	127%	111	105%	97.5%	115%	99.8%
COc1ccc2c(c1)OC1=C(C(=O)OC1)C2c1cc(OC)c2c(c1)OCCO2 (centres undefined)	16.2%	-13.6% (active)	44.3	24.1%	6.93% (active)	-10.7% (active)	18%	21.4%	-69.6% (active)	-13.7% (active)		62.9%	25%	37.7%	29.5	7.02% (active)	3.93% (active)	61%	4.69% (active)
COc1cccc(C2C(C#N)=C(N)Oc3cc4c(cc32)OCO4)c1 (centres undefined)	9.81% (active)	-7.07% (active)	37.6	22.7%	7.64% (active)	11.5%	21.4%	29.9%	-47.1% (active)	1.58% (active)		39.8%	30.2%	2.45% (active)	29.9	7.47% (active)	4.53% (active)	57.4%	0.938% (active)
Cc1ccsc1C(=O)CC(=O)C(F)(F)C(F)(F)C(F)(F)F	104%	93.1%	104	99.4%	114%	112%	99.4%	106%	112%	112%		105%	96.6%	108%	107	97.1%	102%	108%	117%
CN1CCCN(CCNc2nccc(-c3c(-c4cccc(O)c4)nc4sccn34)n2)S1(=O)=O	67.1%	72.4%	47.9	84.4%	40.2%	59.3%	45.8%	42.2%	29.3%	54.7%		9.87% (active)	44.9%	41.3%	71.5	57.8%	57.8%	36.8%	-0.122% (active)
Cc1ccc2c(C)c3c(ccc4ccccc43)c[n+]2c1	53.8%	83.7%	86.5	45.7%	74.3%	74.2%	41.7%	70.3%	91.5%	85%		-8.06% (active)	72.7%	104%	31.5	36.4%	72.8%	69.2%	89%
CC(C)(C)c1ccc(C(=O)Nc2sc3cc(O)ccc3c2C(N)=O)cc1	88.3%	101%	86.2	106%	51.2%	64.9%	82.5%	70.3%	57.2%	69.7%		94%	76%	70.6%	92.4	63.5%	53.9%	95.2%	22.1%
CCOC(=O)c1cnc(SCC)nc1SC#N	94.6%	142%	103	121%	115%	31.8%	101%	101%	82.1%	103%		97.7%	98.2%	173%	103	106%	89.2%	92.6%	84.7%
CCCCCCCCOC(=O)C(C)OC(=O)OCCOCCOC(=O)OC(C)C(=O)OCCCCCCCC (centres undefined)	113%	102%	92.4	105%	107%	114%	102%	104%	119%	104%		89.3%	107%	110%	103	93.6%	109%	107%	96.5%
COc1ccc(Nc2nc(N)nc3c(=O)[nH]ccc23)cc1	85.8%	105%	103	111%	107%	99.5%	104%	106%	118%	114%	69%	150%	110%	133%	106	106%	104%	131%	108%
Clc1cc2nc(-c3ccccc3)c(-c3ccccc3)nc2cc1Cl	79.6%	89.7%	106	89.9%	94.8%	86.1%	100%	103%	115%	103%		85.8%	88%	110%	105	98.7%	97.3%	111%	85.9%
CCOC(=O)C(Cc1ccccc1)n1c(O)c(/C=N/c2ncc(Cc3ccc(Cl)cc3Cl)s2)sc1=S (centres undefined)	11%	15.5%	15.7	8.75% (active)	2.04% (active)	-23.2% (active)	4.36% (active)	17.9%	-87% (active)	26.2%	2.17% (active)	-9.77% (active)	-18.2% (active)	2.54% (active)	24.4	-4.55% (active)	15%	-17.9% (active)	10.8%
C=C(c1ccc(C(=O)NCCCn2ccnc2)cc1)c1cc2c(cc1C)C(C)(C)CCC2(C)C	44%	72.3%	42.8	18%	13.9%	10.2%	40.3%	-17% (active)	10.3%	34%		-1.54% (active)	28.7%	35.8%	38.5	-29.6% (active)	2.41% (active)	99.2%	-76.4% (active)

— PubChem BioAssay (NCI)
